The sample as a whole holds a higher share of hits than the screen did.
TTR transcr act: TTR transcription activators in neuroblastoma reporter cells, primary screen, cell-based, luminescence, SH-SY5Y, TTR promoter Gaussia luciferase; 100% = recombinant luciferase protein wells; activation, % at 16.7 µM; hit rate 1.3% among 92,000;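 active = activation above the mean of all tested compounds plus 3 SD, cut at about 9.5% in these data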;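 also: cells exposed to compounds for one day before reading; 0% = median of all test compound wells on the plate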
TTR inh HuH7: TTR promoter reporter inhibitors in hepatoma cells, counter-screen for TTR transcription activator project, cell-based, luminescence, HuH7 hepatoma; AID 1117279, 2014; hit rate 4% among 1,100; HuH7 TTR promoter-Gaussia luciferase reporter; inhibition, % at 16.7 µM; shares compounds with TTR transcr act;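 active = average inhibition above the solvent-only control wells' mean plus 3 SD, cut at about 15% in these data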;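 also: 0% = cells with DMSO only and 100% = cells with inhibitor control FD; inhibitors lower well luminescence so higher value means more inhibition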
TTR up confirm: TTR transcription activators, retest, confirmation, cell-based, luminescence, SH-SY5Y, triplicate | shares compounds with TTR transcr act | SHSY5Y TTR promoter Gaussia luciferase; 100% = purified Lucia enzyme wells, no cells | activation, % at 16.7 µM | 1,100 tested, under 10 active | AID 1117280, 2014;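 active = mean activation above a set limit taken from the earlier primary screen, cut at about 11% in these data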;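 also: 0% = DMSO-treated cells and 100% = recombinant Lucia luciferase without cells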
* = called active by the depositor.

SMILES | TTR transcr act | others
CCCCCCCCN1C(=O)[C@@H](CC(=O)N2CCN(C(=O)C3CC3)CC2)C[C@@]2(C(=O)OC)C1=C[C@H](C(C)C)O[C@@H]2C1CC1 | -1.2
C/C(=N\NC(=O)C(N)=O)c1cccc([N+](=O)[O-])c1 | 3.3
O=C(O)CCNS(=O)(=O)c1ccccc1 | 0.4
Cc1c(C(O)(c2ccccc2)c2ccccc2)[n+]2ccccc2n1C | 0.5
CCOC(=O)N1CCN(C2CCCN(C(=O)c3ccccc3SC)C2)CC1 (stereo not drawn) | 1.1
c1nc(NCC2CCCCO2)c2cc(-c3ccc4c(c3)OCO4)ccc2n1 (stereo not drawn) | -1.4
COC(=O)[C@@]12CCCN1[C@H](c1ccc(-c3ccccc3)cc1)[C@H]1C(=O)N(C)C(=O)[C@H]12 | 3.6
O=C(Nc1cccc(Cl)c1)OCCN1CCCC12CCC(c1ccccc1)CC2 (stereo not drawn) | -1.2
CCOc1ccc(S(=O)(=O)N2CCN(C(=O)Cc3ccc(S(=O)(=O)N4CCOCC4)s3)CC2)cc1 | 3.5
COc1cc(NC(=O)NC2CCCCN(Cc3ccc(Cl)cc3)C2=O)cc(OC)c1 (stereo not drawn) | 2.1
CCOC(=O)N1CCN(C(=O)C[C@H]2C[C@@]3(C(=O)OC)C(=C[C@H](C(C)C)O[C@@H]3C3CC3)N(CCc3ccc(OC)c(OC)c3)C2=O)CC1 | -1.5
CCC[C@H]1[C@@H](OC(=O)NCc2ccc(C)cc2)CC[C@@]23CCCN2C(=O)CCC[C@@H]13 | 0.9
CCC[C@H]1[C@@H](NC(=S)Nc2ccccc2Cl)CC[C@@]23CCCN2C(=O)CCC[C@@H]13 | 0.8
O=C(NCCc1ccccc1)OCc1cn(Cc2ccc(Cl)cc2)nn1 | -0.2
COCCSc1ccccc1C(=O)N1CCN(c2ccccc2)CC1 | 0.3
CCOC(=O)C(NC(=O)c1cccc(Cl)c1)(OCc1ccc(F)cc1)C(F)(F)F (stereo not drawn) | 24.5* | TTR inh HuH7=-9.3;TTR up confirm=-0.6
O=C(O)CCn1cc(-c2ccc(Cl)cc2)nc1-c1ccc(Cl)nc1 | 9.7* | TTR inh HuH7=-7.6;TTR up confirm=1.3
CN(CCc1ccccc1)C(=O)c1cccc(NC(=O)Cc2cccc(NC(=O)C3CCN(C(=O)C4CCC4)CC3)c2)c1 | -1.8
COc1ccc(OCC(=O)Nc2ccc(S(=O)(=O)N3CCCCC3)cc2)cc1 | -0.7
Cc1cc(C)nc(SCC(=O)Nc2ccnc3ccccc23)n1 | -3.1
CN(C(=O)[C@@H](C1CC1)[C@@H](O)c1ccc(Cl)cc1)c1ccccc1 | -2.2
COc1cccc(CNC(=O)N2CCN(S(=O)(=O)c3ccc(Cl)cc3)CC2)c1 | 2.1
CC(C)CN1C[C@@H]2CSCCS(=O)(=O)N2C1=O | 1.3
O=C1[C@H]2[C@@H](c3ccc(Cl)cc3)N3C(=O)N(c4cccc(Cl)c4)C(=O)[C@@]3(Cc3ccccc3)[C@H]2C(=O)N1C1CCCCC1 | 15.7* | TTR inh HuH7=5.6;TTR up confirm=-0.8
CN(C)c1cccc(-c2cnc(N3CCC(C(N)=O)CC3)s2)c1 | 3.3
SMILES | TTR transcr act | others
CC(C)(C)C(=O)N1CCC(O)(CS(=O)(=O)Cc2ccccc2Cl)CC1 | 4.5
C/C=C/C(=O)OCC(=O)Nc1ccc(OC)c(OC)c1 | 0.8
CCC(CO)Oc1cc(NCc2ccc(F)cc2)c2ncn(C(C)C)c2c1 (stereo not drawn) | -3.9
Cc1ccc(S(=O)(=O)N(C)C[C@H]2Oc3cc(Br)ccc3S(=O)(=O)N([C@H](C)CO)C[C@@H]2C)cc1 | 5.8
CC(C(=O)NC1CCCCC1)N(Cc1ccc(F)cc1)C(=O)c1snc(C(N)=O)c1N (stereo not drawn) | 2.2
C#CCNC(=O)c1cnn(-c2ccccc2)c1N | -0.9
CN1C2=N[C@@H](c3cccc(C(F)(F)F)c3)CC(=O)N2/C(=C\c2ccccc2)[C@H]1c1ccccc1 | -2.4
CC1=C(C(=O)N2CCOCC2)CC(CC(=O)NCCc2ccccn2)C(=O)N1CCC1=CCCCC1 (stereo not drawn) | -1.1
COc1ccc(-n2c(=O)c3c4c(sc3n3c(=S)[nH]nc23)CCC4)cc1 | -2.2
CN(CCc1ccccc1)C(=O)c1ccc(NC(=O)Cc2cccc(NC(=O)C3CCN(C(=O)C4CCCCC4)CC3)c2)cc1 | 11.3* | TTR inh HuH7=-14.1;TTR up confirm=1.3
CCC(=O)N(C)C[C@H]1Oc2cc(Br)ccc2S(=O)(=O)N([C@@H](C)CO)C[C@H]1C | 15.5* | TTR inh HuH7=-10.8;TTR up confirm=0.1
COCCSc1ccccc1C(=O)N1CCCC(C)C1 (stereo not drawn) | 20.9* | TTR inh HuH7=-26.0;TTR up confirm=0.1
CCC(CO)Oc1cc(NCc2cc(C)cc(C)c2)c2ncn(C(C)C)c2c1 (stereo not drawn) | 10.9* | TTR inh HuH7=-22.6;TTR up confirm=-0.6
CC(C)CN1C(=O)N2CCc3ccccc3C2CS1(=O)=O (stereo not drawn) | -1.2
c1ccc2sc(-c3csc4c3CCNC4)nc2c1 | 2.8
NC(=O)c1nsc(C(=O)N(CC(=O)NC2CCCC2)c2ccc(F)c(Cl)c2)c1N | 16.6* | TTR inh HuH7=-26.0;TTR up confirm=-0.2
CN(C)[C@@H]1CCN(c2cccc3c2S(=O)(=O)N2CC[C@@H](C2)O3)C1 | 0.8

Assay outcomes from PubChem.
